From PubChem
TSG101-PTAP inh = inhibitors of HIV-1 PTAP binding to human TSG101, validation. Fluorescence polarization, FITC-PTAP peptide/Tsg101, 20 min. 44,000 tested, under 10 active. Potency, µM (doses to about 115 µM), hits mostly inhibitors; further: potency means the concentration at half of the fitted maximal effect; 0% is about no effect
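Read-out is FITC fluorescence polarization. Compounds were added to Tsg101 binding domain (10 uM final), then FITC-PTAP peptide (50 nM final), 20 min at r.t. Total S+P intensity flags fluorescent compounds.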
DRV1 agonist = activates human resolvin D1 receptor GPR32. O75388. CHO-K1 GPR32 beta-arrestin PathHunter luminescence, 90 min; zero percent set by DMSO-only wells. activation, % at 76.9 µM. actives 2.5% (n = 48,000);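 active means activation of at least 60% and not above a set upper limit, about 1 call in 100 departs from these limits; inconclusive means activation of 40% to 60%, or above that upper limit; inactive means activation under 40%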; further: 0% is about no effect
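GPR32 activation in stably transfected CHO-K1 cells, detected as beta-arrestin recruitment by enzyme-fragment complementation. Compound exposure: 90 min, 37 °C.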
B2AR arrestin ag = ADRB2 beta-arrestin recruitment; P07550; HTLA Tango cells, beta-arrestin recruitment, luciferase luminescence, 18 h; Potency, µM (titrated, usually from 46.1 µM), hits mostly activators; 44,000 tested, under 10 active; AID 1347077;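 further: potency means the concentration at half of the fitted maximal effect; 0% = DMSO and full agonism = EC100 isoproterenol or metaproterenol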
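Tango cell line, 1% FBS DMEM; cpd titration up to 46 microM; 18 hr, 37 degrees C, 5% CO2. Luciferin/ATP substrate mix added, 15 min RT, luminescence. %Activity, CRC fitting, curve-class categorization.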
GALK inhibitor = inhibits human galactokinase. recombinant GALK, Kinase-Glo ATP luminescence, 1 h. 44,000 tested, under 10 active. AID 1347072. Potency, µM (highest dose often 57.5 µM), without a hit: top-dose activity, negative = inhibition, most hits filed as inhibitors;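 further: plate controls were full GALK reaction for no effect and reaction lacking GALK for full effect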
Target sequence (P51570 whole entry, looked up): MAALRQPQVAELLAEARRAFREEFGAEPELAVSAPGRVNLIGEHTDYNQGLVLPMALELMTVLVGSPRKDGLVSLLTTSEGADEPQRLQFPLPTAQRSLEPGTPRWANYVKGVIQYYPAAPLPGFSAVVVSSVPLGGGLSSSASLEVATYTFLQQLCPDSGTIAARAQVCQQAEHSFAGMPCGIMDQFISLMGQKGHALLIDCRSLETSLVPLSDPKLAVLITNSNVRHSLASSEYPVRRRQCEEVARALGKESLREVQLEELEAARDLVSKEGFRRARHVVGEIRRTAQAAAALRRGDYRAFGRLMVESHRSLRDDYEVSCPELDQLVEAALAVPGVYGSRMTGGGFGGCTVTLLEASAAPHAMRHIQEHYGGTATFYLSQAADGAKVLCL
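Luminescent ATP-depletion readout (Kinase-Glo Plus, 10 min) after 1 h RT reaction of 5 nM GALK, 35 uM ATP, 100 uM galactose, pH 8.0 HEPES buffer. Decreased kinase activity scored as inhibition.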
FH mod = Identification of activators of human fumarate hydratase by quantitative high-throughput screening. Fumarate hydratase, mitochondrial (Homo sapiens), P07954. FH coupled MDH/diaphorase resazurin fluorescence, 15 min. Potency, µM (highest dose often 79.9 µM), without a hit: at the top dose activity change, negative = inhibition, hits mostly inhibitors. actives 0.22% (n = 54,000); further: potency means the concentration at half of the fitted maximal effect; on the % scale 0 is the no-effect control and ±100 the full control effect; the screen sought activators but most active calls are inhibition curves; nearly all actives have a fitted effect of over 45% in size
GALC G270D up = raises human GALC G270D mutant activity in cells; 145M-Twi-hGALC-G270D cells (Twitcher mouse brain line with human GALC G270D), HMU-beta-Gal fluorescence, 48 h; P54803; Potency, µM (doses to about 57.5 µM), usual class: activators; actives 0.1% (n = 45,000); further: potency means the concentration at half of the fitted maximal effect; 0% is about no effect; nearly all actives have a fitted effect of over 65% in size
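Fluorogenic HMU-b-Gal hydrolysis (0.1 mM final, pH 5.2 citrate-phosphate with 1 mg/mL sodium taurocholate; carbonate stop buffer) measures mutant GALC activity after compound treatment of live 145M-Twi Twitcher brain cells stably carrying human GALC-G270D, with wild-type GALC line alongside; activation sought.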
An asterisk follows results filed as active; i = inactive; ? = inconclusive; / = no result shown; ! = a repeat was not active; [ ] = remark or other dose. Hits are enriched below; roughly 2.6% of the tested compounds scored in any of these assays. Unless noted, the call rests on the fitted dose curve; in most records, active means well fitted curve in the direction sought with a large enough effect; inconclusive means small, poorly fitted or top-dose-only effect, or another doubt; inactive means no such curve, though single readings can be large; an effect the other way counts as inactive or inconclusive.

SMILES	TSG101-PTAP inh	DRV1 agonist	B2AR arrestin ag	GALK inhibitor	FH mod	GALC G270D up
CCOc1ccc(NC(=O)NCCN2CCN(c3cc(Cl)ccc3C)CC2)cc1	i	73*	i	-6%	-28%	i
Cc1ccc(-n2nc(C)c(C(=O)NCCCN3CCN(c4ccc(F)cc4)CC3)c2-n2cccc2)cc1	i	?	i	-1%	-12%	i
Cc1ccc(C(=O)NCC(c2cccs2)S(=O)(=O)c2cccs2)cc1C (centres undefined)	i	14	i	-2%	?	i
CN(C)c1ccnc2sc3c(=O)n(N4CCCCCC4)cnc3c12	/	/	/	/	-3%	/
COc1ccc(Nc2ncnc3c2nc2n3CCCCC2)cc1	i	77*	i	-3%	4%	i
CCOc1cc(CNC(=O)CSc2n[nH]c(-c3ccccc3)n2)cc(OCC)c1OCC	i	-8	i	1%	-4%	i
C/C=C(\C)C(=O)OC1C[C@@]2(COC(C)=O)O[C@H]2/C=C\[C@@]2(C)O[C@@H]2[C@H]2OC(=O)C(COC(C)=O)=C12 (some centres undefined)	/	/	/	/	-10%[53.3 µM]	/
COC(=O)C1C(c2ccc(O)cc2)C(C(=O)O)C1c1ccc(O)cc1 (centres undefined)	/	/	/	/	31%[53.3 µM]	/
C[C@@H]1O[C@@H](O[C@H]2CC[C@@]3(C)C(CC[C@]4(C)C3CC=C3[C@@H]5CC(C)(C)CC[C@]5(C(=O)O[C@@H]5O[C@H](CO)[C@@H](O)[C@H](O)[C@H]5O)CC[C@]34C)[C@]2(C)CO)[C@H](O)[C@H](O[C@@H]2O[C@H](CO)[C@@H](O)[C@H](O)[C@H]2O)[C@H]1O (some centres undefined)	/	/	/	/	-2%[20.6 µM]	/
COc1ccc2c(CNCCc3ccco3)c(C(=O)O)n(Cc3ccc(F)cc3)c2c1	i	33	i	-7%	-19%	i
CCCOc1cccc(C(=O)Nc2ccc(-c3nc4ccccc4s3)c(Cl)c2)c1	i	-17	i	0%	-24%	i
CC(O)C/C=C/C=C/C(=O)OC1C=C2COC(=O)C2(O)C2(C)CCCC(C)(C)C12 (centres undefined)	/	/	/	/	-4%[53.3 µM]	/
COc1ccc(C(=O)Nc2ccccc2)cc1S(=O)(=O)Nc1ccc(Br)cc1	i	90*	i	0%	-7%	i
COc1ccc2c(CNCc3cccs3)c(C(=O)O)n(Cc3ccccc3)c2c1	i	44	i	0%	-18%	i
Cc1oc2ccc(O)c(CN3CCCC3)c2c1C(=O)Nc1ccc(C(C)C)cc1	i	118*	i	4%	/	/
CCN(c1ccc(C)cc1)S(=O)(=O)c1nnc(NC(=O)c2cccs2)s1	i	85*	i	-7%	-5%	i
CNCC[C@H](Oc1cccc2ccccc12)c1cccs1	/	99*	/	/	-12%[53.3 µM]	i
Oc1ccc2ccccc2c1SSc1c(O)ccc2ccccc12	/	50	/	/	35µM*!	/
C=C(C)C1CCC(C)C12CC(O)C1(C)OC1C2OC(=O)C(N)CCC(=O)O (centres undefined)	/	/	/	/	2%[53.3 µM]	/
COc1ccc(N2CCN(CCCNC(=O)c3c(C)nn(-c4ccc(F)cc4)c3-n3cccc3)CC2)cc1	i	63*	i	1%	-12%	i
Cc1ccc(-n2ncc3c(NCCc4ccccc4)ncnc32)cc1C	i	8	i	-1%	-15%	i
CC(CC(=O)NCc1ccc(Cl)cc1Cl)CC1=NS(=O)(=O)c2ccccc2N1 (centres undefined)	i	66*	i	1%	3%	i
CCN1CCc2nc3sc(C(=O)Nc4cccc(Cl)c4C)c(N)c3cc2C1	i	121*	i	7%	-8%	i
CCN(Cc1cccnc1)C(=O)CN(c1ccc(OC)nc1)S(=O)(=O)c1ccccc1C	/	/	/	/	-15%	/
COc1cc(-c2cn(C3CCc4c(F)cccc4N(CC(F)(F)F)C3=O)nn2)ccc1-n1cnc(C)c1 (centres undefined)	/	/	/	/	-5%	/
SMILES	TSG101-PTAP inh	DRV1 agonist	B2AR arrestin ag	GALK inhibitor	FH mod	GALC G270D up
CNS(=O)(=O)c1ccccc1Nc1nc(Nc2ccc(N3CCN(C)CC3)cc2OC)ncc1Br	/	/	/	/	-18%	/
CC(=O)O[C@H](C[C@@H](C)[C@H]1C(=O)[C@H](O)[C@@]2(C)[C@@H]3CCC4C(C)(C)[C@@H](O[C@@H]5OC[C@H](O)[C@H](O)[C@H]5O)CC[C@@]45C[C@@]35CC[C@]12C)[C@@H]1OC1(C)C (some centres undefined)	/	/	/	/	-20%[20.6 µM]	/
C[C@@H]1O[C@@H](O[C@H]2[C@@H]3C=CO[C@@H](O[C@@H]4O[C@H](CO)[C@@H](O)[C@H](O)[C@H]4O)[C@@H]3[C@@]3(CO)O[C@@H]23)[C@H](O)[C@H](O)[C@H]1OC(=O)/C=C/c1ccc(O)cc1	/	/	/	/	5%[20.6 µM]	/
CCc1ccc(C(=O)c2cn(CC(=O)Nc3cc(F)ccc3F)c3nc(C)ccc3c2=O)cc1	i	28	i	1%	-18%	4µM*
COc1cccc(C(=O)Nc2nc(-c3nnn(-c4ccccc4C(F)(F)F)c3C)ns2)c1	i	91*	i	-2%	1%	i
Cc1ccc(Cn2c(C(=O)O)c(CNCc3cccs3)c3ccc(C)cc32)cc1	i	111*	i	3%	-25%	i
COc1ccc(C(Nc2ccccn2)c2ccc3ccc(C)nc3c2O)cc1C (centres undefined)	i	90*	i	0%	12%	i
OC(CN1CCN(c2cccc(Cl)c2)CC1)C(c1ccccc1)c1ccccc1 (centres undefined)	/	7	/	/	-18%	/
CC(C)CC(=O)OC1OC=C(CO[C@@H]2O[C@H](CO)[C@@H](O)[C@H](O)[C@H]2O)C2CC(O)C(O)(CO)C12 (some centres undefined)	/	/	/	/	0%[53.3 µM]	/
CCOC(=O)c1ccccc1NC(=O)COC(=O)CC(C)(C)CC1=NS(=O)(=O)c2ccccc2N1	i	84*	i	-2%	-34%	i
O=C(Nc1ccc(F)cc1)Nc1ccc2snnc2c1	i	39	i	1%	-9%	i
O=S(=O)(/N=C/c1c(O)ccc2ccccc12)c1cccs1	/	/	/	/	16µM*	/
COc1ccccc1C(=O)Nc1ccc(NC(=O)c2cccs2)cc1	i	-3	i	-3%	?	i
COc1ccccc1OCCCSc1nc(-c2ccc(C(C)(C)C)cc2)nc2cc(=O)[nH]n12	i	75*	i	-1%	/	/
Cn1cc(C(=O)N2CCN(c3cccc(C(F)(F)F)c3)CC2)c2c3ccccc3n(C)c2c1=O	i	118*	i	-6%	?	i
Cc1ccc(CCNc2ncnc3onc(C)c23)cc1	i	97*	i	0%	-11%	i
Cc1cccc(N2CCN(C(=O)c3c(C)oc4ncnc(N5CCCCC5)c34)CC2)c1C	i	85*	i	2%	-19%	i
CC(=O)c1ccc(NS(=O)(=O)c2ccc3c(c2)NC(=O)CCS3)cc1	i	-10	i	-1%	0%	i
